Each sequence was assayed against T1, ETS1 (UniProt P14921) (assay: ETS1 binding intensity (PBM fluorescence) in presence of RUNX1, normalised to ETS1-only experiment (arbitrary fluorescence units); higher = stronger binding). Conditions: ETS1 concentration 1 nM; RUNX1 concentration 25 nM.
T1 sequence: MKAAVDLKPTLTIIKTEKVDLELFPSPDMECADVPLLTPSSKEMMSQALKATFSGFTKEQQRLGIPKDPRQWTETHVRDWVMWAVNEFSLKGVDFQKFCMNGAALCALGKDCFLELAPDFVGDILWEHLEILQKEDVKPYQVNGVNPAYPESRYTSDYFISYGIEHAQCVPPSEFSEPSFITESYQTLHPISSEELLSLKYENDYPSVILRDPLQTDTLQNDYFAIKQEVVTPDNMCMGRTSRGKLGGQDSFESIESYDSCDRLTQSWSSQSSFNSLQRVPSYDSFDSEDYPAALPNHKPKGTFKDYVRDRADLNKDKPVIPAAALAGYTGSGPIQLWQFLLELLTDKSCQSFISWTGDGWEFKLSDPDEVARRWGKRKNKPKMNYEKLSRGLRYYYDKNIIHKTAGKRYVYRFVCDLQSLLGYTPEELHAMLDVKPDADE
For TTACACCCAAGGGATGTTGTTTGTGGGGGGCGGGGT, the ETS1 binding intensity was 490.
TGAGCACTGAGCACTTCCTGTGGCTTCTGAAGCTCC gave an ETS1 binding intensity of 2040.
Sequence TGGGGCCCGGAAGCGCTGGCGCCTTGCGGCCAGAAG has an ETS1 binding intensity of 3180.
Work on TGCGACGGAAGCAGGAACTTGCTAACCACAAAACCC yielded an ETS1 binding intensity of 13200.
For TTAGATGTGCCTACATCCTGACCTCAAAAACCTCTG, the ETS1 binding intensity was 767.
In the case of CCGGGCTGCGGAAGGCGGGAATTCTGCGGTTCGCGG, the ETS1 binding intensity is reported as 1990.
GGGGACCGGAAAGGGAGGGGTGGGCCGCAGGCGCCG was tested, and the ETS1 binding intensity was 680.
For GAAATCCATCACGGATGTGGGCTTTTTGCTCTCATT, the ETS1 binding intensity was 1620.

— the supplement of paper PMC10681739
